From the supplement of paper PMC10981050
Where “and” joins values, the source holds several entries; their conditions need not be identical. Equal entries are not always repeated. Structures can show the parent of a compound that is named as a salt.

What was measured:
Assay in all cases: cell viability relative to vehicle control; higher = less cytotoxic
Settings in all cases: 10 µM
[1] = system: K562
Method in brief: (§1)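 Four leukaemia lines, as CRISPR-edited mutant clones and isogenic wild-type clones, were tested against Selleck bioactive, kinase and epigenetic probe libraries after removal of identity-inconsistent compounds. Cells were exposed to a single 10 µM dose for 48 h, and CellTiter-Glo luminescence was then read. Viability was calculated relative to the on-plate vehicle control.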

[2] = system: MARIMO
Method in brief: as §1

[3] = system: MOLM14
Method in brief: as §1

[4] = system: OCI-AML2
Method in brief: as §1

SMILES | cell viability ([1]; SRSF2 genotype: SRSF2 P95H/wt) | cell viability ([1]; SRSF2 genotype: SRSF2 wt/wt) [%] | cell viability ([2]; SRSF2 genotype: SRSF2 P95H/wt) [%] | cell viability ([2]; SRSF2 genotype: SRSF2 wt/wt) [%] | cell viability ([3]; SRSF2 genotype: SRSF2 P95H/wt) [%] | cell viability ([3]; SRSF2 genotype: SRSF2 wt/wt) [%] | cell viability ([4]; SRSF2 genotype: P95H/wt) [%] | cell viability ([4]; SRSF2 genotype: wt/wt) [%]
CS(=O)(=O)N1CCN(Cc2cc3nc(-c4cccc5[nH]ncc45)nc(N4CCOCC4)c3s2)CC1 [Pictilisib (GDC-0941)] | 88.3% and 97.1% | 94.5 | 64.3 | 57.8 | 55.9 | 64.6 | 48.5 | 55
CCCC(=O)Nc1ncnc2c1ncn2[C@@H]1O[C@@H]2COP(=O)(O)O[C@H]2[C@H]1OC(=O)CCC [Dibutyryl-cAMP (Bucladesine)] | 91.3% and 90.5% | 92.8 | 87.2 | 97.4 | 83.6 | 94.4 | 104 | 97.7
CC(C)n1ncnc1-c1cn2c(n1)-c1ccc(O[C@@H](C)C(N)=O)cc1OCC2 | 103% and 99.5% | 105 | 48.3 | 46.3 | 50.9 | 62.9 | 18.5 | 34.3
COc1ccc(-n2c(C)c([N+](=O)[O-])c3ccc(O)cc32)cc1 | 97.5% and 95.4% | 94 | 99.2 | 108 | 93.6 | 98.2 | 73.1 | 80.2
COc1ccc(C(=O)Nc2sc3c(c2C(N)=O)CCCC3)cc1OC | 95.4% and 96.5% | 91.5 | 93.8 | 91.9 | 79.8 | 93 | 85.2 | 81.4
Cc1ccccc1-c1cc(N2CCN(C)CC2)ncc1N(C)C(=O)C(C)(C)c1cc(C(F)(F)F)cc(C(F)(F)F)c1 [Netupitant] | 90.3% and 95.2% | 94.6 | 104 | 93.8 | 107 | 98.4 | 70.3 | 75.3
Nc1cccc2c1CN(C1CCC(=O)NC1=O)C2=O (stereo not given) [Lenalidomide (CC-5013)] | 98.2% and 96.6% | 94.8 | 97.1 | 101 | 91.3 | 93.5 | 118 | 113
CCCCNc1ncc(C(=O)NCc2ccc(-n3ccnc3)cc2)c(NC2CCC(O)CC2)n1 (stereo not given) | 84.4% | 72.8 | 73 | 83.9 | 25.6 | 20.8 | 48.4 | 52.1
Nc1nccc(Oc2ccc(NC(=O)c3c[nH]cc(-c4ccc(F)cc4)c3=O)cc2F)c1Cl | 76.3% and 90.6% | 80.8 | 96.2 | 110 | 19.9 | 14.8 | 41.8 | 43.6
CNc1cc(-c2cccc(Cl)c2Cl)nc(N)n1 | 15.8% and 28.9% | 29.6 | 12.2 | 9.54 | 9.14 | 2.78 | 6 | 11.5
Nc1nc(F)nc2c1ncn2[C@@H]1O[C@H](CO)[C@@H](O)[C@@H]1O [Fludarabine (Fludara)] | 102% and 107% | 100 | 64.5 | 77.6 | 65.7 | 82.8 | 4.58 | 5.52
CC(C)=CCC[C@](C)(O)[C@H]1CC[C@]2(C)[C@@H]1[C@H](O)C[C@@H]1[C@@]3(C)CC[C@H](O)C(C)(C)[C@@H]3[C@@H](O)C[C@]12C [(20S)-Protopanaxatriol] | 90.2% and 89.5% | 101 | 96.1 | 105 | 106 | 106 | 107 | 101
CO[C@@H]1[C@H](OC(=O)/C=C/C=C/C=C/C=C/C(=O)O)CC[C@]2(CO2)[C@H]1[C@@]1(C)O[C@@H]1CC=C(C)C [Fumagillin] | 77.1% and 77.5% | 72.3 | 51.5 | 69.4 | 50.9 | 50.5 | 72.4 | 63
C[C@H]1COc2c(N3CCN(C)CC3)c(F)cc3c(=O)c(C(=O)O)cn1c23 [Levofloxacin (Levaquin)] | 95.5% and 83.8% | 87.5 | 90.4 | 101 | 95.2 | 88 | 87.3 | 88.3
CCC(=O)O[C@H]1[C@H](O[C@@H]2[C@@H](C)[C@H](O[C@H]3C[C@@](C)(OC)[C@@H](O)[C@H](C)O3)[C@@H](C)C(=O)O[C@H](CC)[C@@](C)(O)[C@H](O)[C@@H](C)C(=O)[C@H](C)C[C@@]2(C)O)O[C@H](C)C[C@@H]1N(C)C [Erythromycin estolate] | 92.3% and 89.5% | 90.4 | 92.3 | 105 | 96.4 | 95.8 | 77.5 | 76.8
Cc1ccc(NC(=O)c2ccc(CN3CC[C@H](N(C)C)C3)c(C(F)(F)F)c2)cc1Nc1nccc(-c2cncnc2)n1 [Bafetinib (INNO-406)] | 1.12% and 1.27% | 4.57 | 54.6 | 43.2 | 49.9 | 49 | 23.6 | 30.4
CC(C)C[C@H](NC(=O)CNC(=O)c1cc(Cl)ccc1Cl)B1OC(=O)CC(CC(=O)O)(C(=O)O)O1 (stereo not given in full) [Ixazomib Citrate (MLN9708)] | 2.32% and 2.83% | 4.01 | 0.72 | 2.45 | 0.35 | 0.36 | 0.42 | 1.49
CN(C)/N=N/c1[nH]cnc1C(N)=O [Dacarbazine (DTIC-Dome)] | 117% and 112% | 110 | 108 | 107 | 97.6 | 108 | 107 | 112
C=CCc1cccc(/C=N/NC(=O)CN2CCN(Cc3ccccc3)CC2)c1O | 70.5% and 67% | 65.4 | 25.7 | 31.6 | 12.3 | 8.85 | 19.2 | 19.7
COc1cc(O)c(C(=O)Nc2nc(C(=O)NCCN(C(C)C)C(C)C)cs2)cc1OC [Acotiamide] | 101% and 97.3% | 107 | 98 | 108 | 97.5 | 106 | 94.1 | 101
